Experiment [1] can be described thus: NCI Yeast Anticancer Drug Screen. Data for the rad50 strain (AID 155).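 Note: 0% = growth of vehicle-only cultures of the same strain.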 As to conditions: S. cerevisiae rad50 strain growth inhibition; at 50.0 µM; hits give high values. In short, it runs like this: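 Relative growth inhibition (compound vs vehicle) was measured in yeast with a defined repair-gene alteration.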
Experiment [2] is described as follows: NCI Yeast Anticancer Drug Screen. Data for the mec2-1 strain (AID 157). As to conditions: S. cerevisiae mec2-1 strain, at 50.0 µM, hits give high values. In short, it runs like this:
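Readout is yeast growth inhibition, normalised to vehicle-treated controls, in the mec2-1 strain exposed to compound.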

A short description of experiment [3]: NCI Yeast Anticancer Drug Screen. Data for the sgs1 mgt1 strain (AID 161).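 Note: 0% = growth of cultures given vehicle only.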 As to conditions: S. cerevisiae sgs1 mgt1 strain, at 50.0 µM, hits give high values. Summed up: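 This yeast growth screen uses a strain with defined DNA-repair lesions; compound-treated growth is compared with vehicle-treated growth.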
A short description of experiment [4]: NCI Yeast Anticancer Drug Screen. Data for the cln2 rad14 strain (AID 165).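 Note: 0% = growth equal to vehicle treated cultures.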 As to conditions: S. cerevisiae cln2 rad14 strain, at 50.0 µM, hits give high values. In short, it runs like this: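 Relative to vehicle controls, growth inhibition of compound-treated cln2 rad14 yeast was recorded.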
Experiment [5] in a line: NCI Yeast Anticancer Drug Screen. Data for the bub3 strain (AID 167). As to conditions: S. cerevisiae bub3 mutant strain, at 50.0 µM, hits give high values. Summed up: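 Screening used yeast with an engineered genetic alteration affecting cell cycle control. Compound-exposed cultures were compared with vehicle cultures, and reduced growth was taken as inhibition.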
Experiment [6] can be described thus: NCI Yeast Anticancer Drug Screen. Data for the mlh1 rad18 strain (AID 175). As to conditions: S. cerevisiae mlh1 rad18 strain growth inhibition; at 50.0 µM; hits give high values. In short, it runs like this:
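Test agents were incubated with a yeast strain of defined genotype (DNA damage repair defect). Inhibition of growth was derived by comparison with vehicle-exposed cultures.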

These results are taken from PubChem BioAssay (NCI).

Compounds without any hit were thinned out: in the full panel of roughly 79,000, 15% have a hit. Unmarked numbers belong to inactive results. Activity calls are given as the source filed them. Cut-off read from the data, not from the text of the source: active = growth inhibition above about 70%; inactive = the rest.

As for `Nc1ncnc2c1ncn2CCC(COCc1ccccc1)COCc1ccccc1`, the growth inhibition is 40.8% in experiment [1]; 0.4% in experiment [2]; 50.8% in experiment [3]; -10% in experiment [4]; 4.6% in experiment [5]; 11.7% in experiment [6].
Consider `OC1CSCCCSCC(O)CSCCCSC1` (stereo not drawn), for which the growth inhibition was 1.7% in experiment [1]; 10.9% in experiment [2]; 3.4% in experiment [3]; -2.5% in experiment [4]; 0.2% in experiment [5]; 8% in experiment [6].
On to `CNC(=S)SC(=S)NC`, for which the growth inhibition was 14.6% in experiment [1]; 8.3% in experiment [2]; -4.55% in experiment [3]; -20.4% in experiment [4]; -1.75% in experiment [5]; 4.75% in experiment [6].
For the compound `CC1=C(C(=O)CC(=O)C(=O)NC2C3CC4CC(C3)CC2C4)Sc2ccccc2N1` (stereo not drawn), the growth inhibition in experiment [1] was -33.5%; in experiment [2] it was -0.15%; in experiment [3], -2.6%; in experiment [4] it was 8.8%; in experiment [5], -0.6%; in experiment [6], -21%.
For `c1ccc(N=C2CCCCCC2)cc1`, the growth inhibition in experiment [1] was -1.85%; in experiment [2], 14.2%; in experiment [3], -5.8%; in experiment [4] it was 7.15%; in experiment [5] it was -9.25%; in experiment [6], -6.7%.
`CCCC1CN2CCc3cc(OC)c(OC)cc3C2CC1=O` (stereo not drawn): the growth inhibition in experiment [1] was 4.6%; in experiment [2] it was 23.6%; in experiment [3], 41.1%; in experiment [4] it was 12.4%; in experiment [5], 41.1%; in experiment [6], 39.8%.
As to `CCCCCCCCCCOc1ccc(OCCCCCCCCC)cc1`, the growth inhibition is 15.5% in experiment [1]; -15.8% in experiment [2]; 12.9% in experiment [3]; -45% in experiment [4]; -2.3% in experiment [5]; -11.9% in experiment [6].
Turning to `COC(=O)/C(C#N)=C(\C)CC(C)C`, the growth inhibition in experiment [1] was 13.2%; in experiment [2], -17.4%; in experiment [3], -20.1%; in experiment [4], -3.65%; in experiment [5], -24.4%; in experiment [6], -9%.
For `CC(=O)CC(C)=NCCN=C(C)CC(C)=O.[Cu]`, the growth inhibition in experiment [1] is 86.2% (active); in experiment [2], 64.2%; in experiment [3], 75.7% (active); in experiment [4], 84.4% (active); in experiment [5], 71.8% (active); in experiment [6], 82% (active).
As for `COC(=O)c1cc(C)cc(N(c2ccccc2[N+](=O)[O-])S(=O)(=O)c2ccc(C)cc2)c1C`, the growth inhibition was 15.9% in experiment [1]; -9.35% in experiment [2]; -25.3% in experiment [3]; 1.2% in experiment [4]; -10.3% in experiment [5]; -9% in experiment [6].
As for `COc1cc([N+](=O)[O-])c2ncccc2c1OC`, the growth inhibition in experiment [1] is 5.55%; in experiment [2] it was -11.1%; in experiment [3], -22.1%; in experiment [4] it was -20.2%; in experiment [5] it was 0.45%; in experiment [6] it was 68.2%.
On to `O=C(O)Cc1ccc2c(c1)C(=O)C(=O)N2`, for which the growth inhibition was 18.6% in experiment [1]; 18.6% in experiment [2]; 7.05% in experiment [3]; -8.75% in experiment [4]; -18.7% in experiment [5]; 15.1% in experiment [6].
On to `O=[N+]([O-])c1ccc2c(ccn2C2OCC(O)C(O)C2O)c1` (stereo not drawn), for which the growth inhibition in experiment [1] was 5.7%; in experiment [2], 13.6%; in experiment [3], 8.7%; in experiment [4], -3.55%; in experiment [5], 18.1%; in experiment [6] it was -2.7%.
For the compound `C[N+](C)(C)C(C1=CCCC1=O)c1ccccc1` (stereo not drawn), the growth inhibition in experiment [1] is 50%; in experiment [2], 43.3%; in experiment [3] it was 3.7%; in experiment [4], 26.9%; in experiment [5], 30.3%; in experiment [6], 43.6%.
For `O=C1C(/C=N\C(=S)NCc2ccccc2)=C(O)c2ccccc21`, the growth inhibition in experiment [1] is -31.9%; in experiment [2], -30.2%; in experiment [3] it was -27.1%; in experiment [4], 15.7%; in experiment [5], -3.45%; in experiment [6], -7.05%.
For the compound `C=CCc1nc2c([nH]1)c(=O)n(C)c(=O)n2C`, the growth inhibition in experiment [1] was 33.5%; in experiment [2], -2.2%; in experiment [3], 37.6%; in experiment [4], 11.7%; in experiment [5] it was -6.8%; in experiment [6], 18.6%.
Regarding `CCOC(=O)c1cccc2ncccc12`, the growth inhibition in experiment [1] was -1.6%; in experiment [2], 9.35%; in experiment [3] it was -2.8%; in experiment [4], -28.2%; in experiment [5], -9.05%; in experiment [6], 10.8%.
Consider `CC(C)(N)C(=O)N[C@@H]1C(=O)N2[C@@H]1SC(C)(C)[C@@H]2C(=O)O`, for which the growth inhibition in experiment [1] is 8.4%; in experiment [2], 3.55%; in experiment [3], -19.2%; in experiment [4], -0.95%; in experiment [5], 5.9%; in experiment [6] it was 4%.
With `O=C(O)c1cc(C(=O)O)cc(S(=O)(=O)NCCO)c1`, the growth inhibition was 3.05% in experiment [1]; -10.5% in experiment [2]; 2.1% in experiment [3]; -30.2% in experiment [4]; 3% in experiment [5]; 5.1% in experiment [6].
On to `CCC(CC)C(=O)OCCCc1ccccc1`, for which the growth inhibition was 3.95% in experiment [1]; -0.05% in experiment [2]; 10.4% in experiment [3]; -7.4% in experiment [4]; 11.9% in experiment [5]; 4.4% in experiment [6].
In the case of `Cc1ccc(P(=O)(O)O)cc1C`, the growth inhibition in experiment [1] was -18.2%; in experiment [2], -7.3%; in experiment [3], 0.3%; in experiment [4], -2.1%; in experiment [5] it was -7.75%; in experiment [6], -10.4%.
In the case of `CCC1CCC(C(C)(C)C)C(=O)C1` (stereo not drawn), the growth inhibition in experiment [1] is 6.45%; in experiment [2], 1.75%; in experiment [3] it was 2.55%; in experiment [4], -11.3%; in experiment [5] it was 3.7%; in experiment [6] it was -4%.
Regarding `O=C1CSC(c2ccc(C(F)(F)F)cc2)N1c1nncs1` (stereo not drawn), the growth inhibition in experiment [1] is -1.2%; in experiment [2], -3.5%; in experiment [3], 29%; in experiment [4] it was -1.45%; in experiment [5], 12.6%; in experiment [6] it was 24.2%.
In the case of `Cc1[nH]n(-c2ncc(C#N)c(=O)[nH]2)c(=O)c1CCO`, the growth inhibition in experiment [1] is -8.75%; in experiment [2], -34.1%; in experiment [3] it was -16%; in experiment [4], -31.9%; in experiment [5], -11.8%; in experiment [6], -71.3%.
In the case of `O=C(CCl)N1C(=O)NC(c2ccc(Cl)cc2)(c2ccc(Cl)cc2)C1=O`, the growth inhibition is 6.9% in experiment [1]; 12% in experiment [2]; 8.9% in experiment [3]; -4.8% in experiment [4]; -29% in experiment [5]; -3.9% in experiment [6].
With `O=S1(=O)C(c2ccc(F)cc2)=C(O)c2cc3ccccc3nc21`, the growth inhibition in experiment [1] was 29.2%; in experiment [2], 30.9%; in experiment [3], 27%; in experiment [4], 21.4%; in experiment [5] it was -8.85%; in experiment [6], 23.2%.
On to `Cc1cccc2c(C(=O)O)c3cccc(C)c3nc12`, for which the growth inhibition in experiment [1] is 2.9%; in experiment [2], -0.15%; in experiment [3], 8.35%; in experiment [4], 18.6%; in experiment [5], 5.3%; in experiment [6], -3.95%.
Take `O=C(O)CSC1=NNC2(C(=O)N1)c1ccccc1-c1ccccc12`: the growth inhibition was 1.8% in experiment [1]; -2% in experiment [2]; 18.4% in experiment [3]; -2.1% in experiment [4]; -3.85% in experiment [5]; 24.1% in experiment [6].
As to `COc1ccccc1Nc1nc(N)nc(N)c1N`, the growth inhibition in experiment [1] is 0.85%; in experiment [2], -3.65%; in experiment [3], 5%; in experiment [4], -3.75%; in experiment [5], -4.9%; in experiment [6] it was 11.2%.
With `Cc1c2cnccc2c(C)c2c1c1ccccc1n2CCCCCCCl`, the growth inhibition was 94.5% (active) in experiment [1]; 69% in experiment [2]; 49.8% in experiment [3]; 66% in experiment [4]; 95.7% (active) in experiment [5]; 98.5% (active) in experiment [6].
Consider `Cc1cc2oc3c(c2c(=O)[nH]1)C(=O)c1ccccc1C3=O`, for which the growth inhibition in experiment [1] is -6.55%; in experiment [2], -1.3%; in experiment [3], -8%; in experiment [4] it was -17.4%; in experiment [5], -21.8%; in experiment [6] it was -5.85%.
`CCCc1cc(=O)n(CCCc2ccccc2)c(=O)[nH]1`: the growth inhibition is -3.85% in experiment [1]; 1.25% in experiment [2]; 13.4% in experiment [3]; -7.75% in experiment [4]; 15.2% in experiment [5]; 18.4% in experiment [6].
As to `COC(=O)C(=O)C(/C=N/C(=S)NC1CCCCC1)=C(\O)c1ccc(F)cc1`, the growth inhibition in experiment [1] is -32.3%; in experiment [2] it was -24.7%; in experiment [3] it was -8.5%; in experiment [4], -5.05%; in experiment [5] it was -15.8%; in experiment [6], -2.7%.
`CCCCCCCCCCCCCCCC1=NN(c2ccc([N+](=O)[O-])cc2)C(=O)C1`: the growth inhibition is 14.9% in experiment [1]; -3.8% in experiment [2]; -25.8% in experiment [3]; -8.4% in experiment [4]; 1.3% in experiment [5]; 0.75% in experiment [6].
`CCOC(=O)/C(F)=C/c1cccc(C)c1`: the growth inhibition was -5.05% in experiment [1]; -23% in experiment [2]; -17.9% in experiment [3]; -4.7% in experiment [4]; -5.45% in experiment [5]; -3.1% in experiment [6].
Take `O=[N+]([O-])c1cccc(N=Nc2ccccc2)c1`: the growth inhibition is -4.25% in experiment [1]; -10.3% in experiment [2]; -22.3% in experiment [3]; 18.7% in experiment [4]; -21.6% in experiment [5]; -0.95% in experiment [6].
With `COc1cc2c(C)cc(=O)oc2c(OCC(O)CN2CCCC2)c1OC` (stereo not drawn), the growth inhibition in experiment [1] was -0.75%; in experiment [2], 14%; in experiment [3], -5.75%; in experiment [4] it was 1.35%; in experiment [5], -4.35%; in experiment [6] it was -5.25%.
Take `Cc1cc(C)c(C(=O)Oc2ccc(C)c(CC(Cl)(Cl)Cl)c2)c(C)c1`: the growth inhibition in experiment [1] was 32.8%; in experiment [2], 9%; in experiment [3] it was 4.85%; in experiment [4], 19.1%; in experiment [5] it was -0.2%; in experiment [6], 14.4%.
